{
  "source": "the supplement of paper PMC12632987",
  "binders": {"B1": {"name": "GBRAP_184_5358 (protein)", "chain": "EVRHLSVTVETKEEAVEKLAEAREEIRASGLPTVLVVELKNADLETVETVMELLAELREEGLIERGIVVVDDDRSEEEIDKMVELADRYGVDLVVAIPEE"}, "B2": {"name": "GBRAP_159_3958 (protein)", "chain": "MEELEKRVKEAKEKAKDNPEVVKLIEEVYDLIKEGEDAETIADFTVGSIVTLDVTPEEARLVLSVLPEETRRLAAEDLAYLAEELGREDLAAAARAILEE"}, "B3": {"name": "GBRAP_128_3325 (protein)", "chain": "MNEERIKEAEEIIKEIVKADVEEAKKLTEELLKLMETMTDEERDIVVEIMEKELEKLDAEKLDAIADTIRELQPTLDPLTARYAAEIEVEALNLAEEKEE"}, "B4": {"name": "GBRAP_160_4147 (protein)", "chain": "SAELKALIEEIREITEEAIKLMEGETPEEAKVIARVALGEIVMLVFSNEAVSEETEEEVGEVADEAEAHLRANPDLTVEEIKAILREAGEEVIEIIEKEV"}, "B5": {"name": "GBRAP_160_4149 (protein)", "chain": "SEELKKLIKEIKEITEEAIKLMEGETPEEAKVIAKVALGEIVMLVESNEEVSEETEEKVGEIADEAEEYLDENPDLTVEEIKELLKKAGEEVIKIIEEEL"}, "B6": {"name": "GBRAP_52_5941 (protein)", "chain": "SSSRLKEIAEELIKLALAGDEEGLRKKAREIAKTYSDEEILAIAKEIAKMAKEAPKEDLDAYFRLMEILTEELEKEGRSEELISEIEGLMAKAMYENELK"}, "B7": {"name": "GBRAP_160_4588 (protein)", "chain": "MESLEKMKEIVREELEEAKEMIVGETAEQRATIVLGAGGEIVMELSENPEASDELEDEVLKIADEAADTILANPNITEEEFNALLDEMEKKMIEAIEKHL"}, "B8": {"name": "GBRAP_11_2927 (protein)", "chain": "KKEKIKEIAELAEELAEAADRLIAEGTDNEELRKKLEELLEKLVELVKEYGDEADKKDAEHMRELWEKAKADPANAVQYLTELRNEARVLSGIYLLEYDE"}, "B9": {"name": "GBRAP_139_3733 (protein)", "chain": "SADDAAVAEVVALTKRSVETGGALVAEIADALNALDEDTADRAAEAMAEVLETQPFDVAEALFDALIDTLLTEHKNEDLATIVEAAANRALARIAVREEA"}, "B10": {"name": "GBRAP_52_6365 (protein)", "chain": "MLEEAVELLRKAVEATLAGKEEEAEEILKEIVENFSDETIVKAVERLAEEVATKTLEEAEAFLDTAIRLADIMLEAGRDEAKADEIEAIAAKAYSAVLAK"}, "B11": {"name": "GBRAP_160_4221 (protein)", "chain": "SETIERIVKIFRENFEEAVELIEGESLEEQKVILDVAVGEVILEVSSDENVTDEMEEVVEKKAEEAAEELLKLKNASREEKLKLIEEKAKELKKELEKLA"}, "B12": {"name": "GBRAP_160_4219 (protein)", "chain": "METIERIVEIFRENFLEALELIEGESEEERKVILDVAVGEIILEVDSDENVTDEMEEVVDEKARELAEELLKLKNASEEEKRALIEEKAEELREELEKLA"}, "B13": {"name": "GBRAP_166_4915 (protein)", "chain": "SMEELLEEAKRRIEELVKKIPKTDREKQVELAIEIAEVLEELEKAGASEEELDELWRHLAEALKEAGLDVERLMAVVAAAAGLDEEEMERVDEIVEEVLA"}, "B14": {"name": "GBRAP_52_6254 (protein)", "chain": "MRARLRADAREIVALVAAGREEEARALARDIAENYNEEELRLFVDEMAALAREARPEELDTVWRAAELMAEELEAAGKPEILVDDLLARVAAAAVEVLAR"}, "B15": {"name": "GBRAP_52_6084 (protein)", "chain": "MKEKIEKTAKEIYEAIKAGDKEKALELIKKAVEEFSKEEIKEMLELTAKRVASLGDDAHELFVDILDEAEDILIEAGISEDDALLIVGSAEAALAKAVAA"}, "B16": {"name": "GBRAP_52_6083 (protein)", "chain": "MEKEIEETANKIYEAIKAGDKEKALELIKEAIKKFSPEEIKEMLKLTAEKVASLGDEKHELFVDILTEAEDLMIEAGISEEEALLIVGDAEAALAKAVAA"}, "B17": {"name": "GBRAP_52_6085 (protein)", "chain": "MEEEIEERAEEIYEAIKAGDKEKALALIKKAIKEFSAEEIKRMLELTAKRVASLGDDAHELFVDILGEAEDLLIEAGISEEEALAIVGAAEAALARAVAA"}, "B18": {"name": "GBRAP_160_4760 (protein)", "chain": "KEKLKKLKEEVEEIFKEHLEMLKEVKPEEAPTVVRGAMGEVIMEVMSSEAASDELEEKIGEIADEAEEEAEANKDAPVEFHIKILEEARKKILSLIEEEI"}, "B19": {"name": "GBRAP_125_2982 (protein)", "chain": "PTEQELEDLRRFARALGLDEEEAEEAAELARAHSLRGTVYAILAALGEEEAADLVEKLTEEEVARVLRRVAAYLEAHPDATPEEVVALFRELAEEELAKR"}},
  "note": "Whole data set: some 4,500 sequences, median “median log2 fold change of GCK-ALFA target abundance (FLAG IP / Myc IP barcode read proportion)” near 0.078, cut for the lowest 2% near -0.6. Only a selection was taken, and the lowest values are over-represented in it overall.",
  "data": [
    {"target": "GABARAP, O95166", "sequence (O95166 whole entry, the tested form may be a part)": "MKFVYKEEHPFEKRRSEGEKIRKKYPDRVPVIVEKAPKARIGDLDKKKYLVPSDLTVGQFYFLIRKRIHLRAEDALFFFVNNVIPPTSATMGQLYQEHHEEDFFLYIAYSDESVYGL", "experiment": "median log2 fold change of GCK-ALFA target abundance (FLAG IP / Myc IP barcode read proportion) (log2 ratio); each designed protein is fused to an ALFA-tag nanobody in HEK293 cells to bring the named protein to FLAG-tagged glucokinase (GCK); Myc marks an untargeted standard; higher = target protein stabilised (more abundant)", "conditions": "target protein: 3xFLAG-MCP-GCK-ALFA reporter; HEK293 landing pad (RPLP)", "description": "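LABEL-seq trans screen in HEK293 landing-pad cells. Each de novo designed 100-aa effector handle, binding the indicated effector (E3 ligase, DUB or autophagy protein), is fused to a constant NbALFA target handle and induced with 2 ug/mL doxycycline. A FLAG-MCP-GCK-ALFA target and a Myc-MCP standard reporter were transfected, and after 48 h circRNA barcodes were recovered by anti-FLAG and anti-Myc IP and sequenced. The value is the median across barcodes (at least 3 per design) of log2(FLAG/Myc read-proportion ratio), with the two transfection replicates pooled. Negative values mean degradation and positive values mean stabilisation of the target.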", "values": [
      {"binder": "B1", "median log2 fold change": -0.0422},
      {"binder": "B2", "median log2 fold change": 0.0598},
      {"binder": "B3", "median log2 fold change": 0.156},
      {"binder": "B4", "median log2 fold change": -0.617},
      {"binder": "B5", "median log2 fold change": -0.271},
      {"binder": "B6", "median log2 fold change": 0.165},
      {"binder": "B7", "median log2 fold change": -0.211},
      {"binder": "B8", "median log2 fold change": 0.134},
      {"binder": "B9", "median log2 fold change": 0.133},
      {"binder": "B10", "median log2 fold change": -0.000301},
      {"binder": "B11", "median log2 fold change": -0.86},
      {"binder": "B12", "median log2 fold change": -0.349},
      {"binder": "B13", "median log2 fold change": 0.0994},
      {"binder": "B14", "median log2 fold change": -0.285},
      {"binder": "B15", "median log2 fold change": -0.732},
      {"binder": "B16", "median log2 fold change": -0.22},
      {"binder": "B17", "median log2 fold change": -0.146},
      {"binder": "B18", "median log2 fold change": -0.185},
      {"binder": "B19", "median log2 fold change": -0.551}
    ]}
  ]
}
